Compound activity: PubChem BioAssay, several laboratories
Rows were chosen to be rich in hits. Some 2% of all compounds tested hit in one or more screens of this group.
Exocytosis inh: blocks lytic granule exocytosis. 0.66% of 360,000 active. TALL-104 LAMP-1 surface exposure, flow cytometry; cells stimulated with thapsigargin and PMA. inhibition, % at 10 µM;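 active means inhibition above about 55%, limit read from the data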
Rev-erbA mod: Rev-erb alpha (human) modulation | activity, % at 10 µM | P20393 | 0.79% of 370,000 active | Rev-erbα–FITC-DNA binding, fluorescence polarization, 90 min;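 active means activity above about 14%, limit read from the data; passing the limit was not always enough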;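 further: 0% = DMSO wells with 35 nM protein and 100% = DMSO wells with 750 nM protein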
PG9 binder: PG9 antibody binding by small molecule; TR-FRET gp120-PG9 antibody binding; 0.43% of 360,000 active; inhibition, % at 6.7 µM; AID 624416; in the data active means inhibition above about 8.5%
ABCB6 inh MLPCN: inhibitors of human ABC transporter ABCB6; fluorescence ratio to DMSO, % at 10 µM; Q9NP58; K562-ABCB6 porphyrin accumulation, flow cytometry, 1 h; hits give low values; 0.19% of 360,000 active;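 active means fluorescence ratio to DMSO below 75%, the collection mean minus 3 SD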;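 further: signal is porphyrin accumulated inside mitochondria; 100% equals median channel fluorescence of DMSO control wells; lower ratio means ABCB6 inhibition with less porphyrin fluorescence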
VLA-4 inh: inhibition in a human VLA-4 binding assay. P13612. VLA-4 expressing cells, ligand binding flow cytometry. inhibition, % (about 7 µM as worked out from the volumes in the protocol). 0.2% of 330,000 active. AID 2557; in the data active means inhibition above about 50%
Target sequence (P13612 whole entry, looked up): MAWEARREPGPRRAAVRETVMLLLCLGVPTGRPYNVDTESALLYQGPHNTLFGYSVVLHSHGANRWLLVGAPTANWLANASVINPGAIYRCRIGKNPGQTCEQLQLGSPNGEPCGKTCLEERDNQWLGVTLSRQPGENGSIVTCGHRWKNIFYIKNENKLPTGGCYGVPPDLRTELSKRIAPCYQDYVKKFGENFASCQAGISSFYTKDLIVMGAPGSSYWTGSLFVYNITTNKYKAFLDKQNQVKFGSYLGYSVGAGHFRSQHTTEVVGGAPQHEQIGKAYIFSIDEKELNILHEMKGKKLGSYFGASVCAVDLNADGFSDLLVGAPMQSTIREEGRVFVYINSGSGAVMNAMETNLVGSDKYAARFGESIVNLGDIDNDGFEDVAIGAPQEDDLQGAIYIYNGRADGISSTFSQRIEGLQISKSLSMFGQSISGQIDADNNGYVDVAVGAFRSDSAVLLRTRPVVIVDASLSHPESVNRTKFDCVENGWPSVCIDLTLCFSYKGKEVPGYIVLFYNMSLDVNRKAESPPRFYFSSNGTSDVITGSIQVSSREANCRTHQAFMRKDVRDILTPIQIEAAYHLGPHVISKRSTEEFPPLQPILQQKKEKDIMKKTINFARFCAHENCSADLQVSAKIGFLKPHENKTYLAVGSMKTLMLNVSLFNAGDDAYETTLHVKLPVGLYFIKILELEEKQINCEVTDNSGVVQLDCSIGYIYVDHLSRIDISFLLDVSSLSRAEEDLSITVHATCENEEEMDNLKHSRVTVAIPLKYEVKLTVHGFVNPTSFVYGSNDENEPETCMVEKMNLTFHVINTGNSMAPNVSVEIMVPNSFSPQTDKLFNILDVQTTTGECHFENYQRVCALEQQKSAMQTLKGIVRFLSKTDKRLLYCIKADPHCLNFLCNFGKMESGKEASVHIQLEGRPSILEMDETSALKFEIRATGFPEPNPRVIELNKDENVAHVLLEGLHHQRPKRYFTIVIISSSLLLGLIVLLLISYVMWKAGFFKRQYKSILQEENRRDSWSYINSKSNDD
Rev-erbA confirm: Rev-erb alpha (human) modulation, hit confirmation; shares compounds with Rev-erbA mod; Rev-erb alpha FITC-DNA binding, fluorescence polarization, 90 min; activation, % at 25 µM; 61% of 3,000 active; AID 1259319;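 active means activation at or above a set limit, or at least 3 SD above the negative control mean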;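 further: 0% = 35 nM protein with DMSO and 100% = 750 nM protein high control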
RORg counter: RORgamma DNA-binding activity, dose-response counter-screen | shares compounds with Rev-erbA mod | purified RORgamma protein-FITC-DNA binding, fluorescence polarization | IC50, µM | 8% of 910 active | AID 1259320;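 active means Compounds whose fitted half-maximal concentration for disrupting protein-DNA binding is below 10 micromolar; the record names Rev-erb in its text, so the target is in doubt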
Numbers without * were called inactive; i = inactive; x = not tested or not shown.

SMILES	Exocytosis inh	Rev-erbA mod	PG9 binder	ABCB6 inh MLPCN	VLA-4 inh	Rev-erbA confirm	others
CC(C(=O)N1CCc2ccccc21)N1CCN(c2ccccn2)CC1 (configuration not stated)	-1.0	-3.5	2.2	101.0	9.8	x
CC(C)NC(=O)CSc1nc(-c2cccs2)cc(-c2ccccc2)c1C#N	-5.8	59.6*	0.0	88.0	20.6	46.8*	RORg counter=>40
COc1ccc(-c2cc(-c3ccccc3)nc(SCC(=O)Nc3nccs3)c2C#N)cc1	-8.8	78.5*	1.6	93.0	2.1	61.2*	RORg counter=>40
CCc1nnc(NC(=O)c2ccc(OCc3c(C)noc3C)c(OC)c2)s1	-2.9	-4.1	-2.0	96.0	41.1	x
COc1ccccc1Nc1nnc(SCc2nnc(-c3cc(OC)c(OC)c(OC)c3)o2)s1	-2.4	1.4	1.2	96.0	-18.4	x
Cc1ccc(N2C(=O)C3C4C=CC(CNC(=S)Nc5ccc(Cl)cc5)(O4)C3C2=O)cc1 (configuration not stated)	38.9	2.4	-2.0	92.0	20.6	x
CCCCCCCCCC(=O)OCCN1CCN(CCCN2c3ccccc3Sc3ccc(C(F)(F)F)cc32)CC1	x	-1.3	x	x	x	x
C[C@@H]1CN([C@H](C)CO)C(=O)CCCn2nncc2CO[C@H]1CN(C)C(=O)Nc1ccc2c(c1)OCCO2	x	-2.6	1.3	x	x	x
COc1ccc(-c2ccc(=O)n(CC(=O)Nc3ccc4c(c3)OCCO4)n2)cc1	0.0	17.8*	1.3	98.0	-3.8	10.9
COc1ccc(C(=O)N2C(=O)c3ccc(N)cc3C2=O)cc1	-2.1	23.2*	1.4	99.0	-4.7	6.6
CC(=O)c1cc2c(cc1N/C(=N/S(=O)(=O)c1ccc(Br)cc1)c1ccccc1)OCO2	-2.7	96.8*	0.1	100.0	3.4	16.7
C[C@H](O)Cc1cn(-c2cc3cc(C#Cc4ccsc4)ccc3oc2=O)nn1	15.5	17.9*	3.0	93.0	-22.4	14.2
COC(=O)c1sc(NC(=O)c2c(F)cccc2F)c(C#N)c1C	10.9	-6.2	-0.2	92.0	3.9	x
NNC(=O)c1sc2cc(C(F)(F)F)cnc2c1-c1ccccn1	-0.1	-1.5	-0.9	97.0	-8.0	x
O=c1oc(-c2ccc(O)c(O)c2)cc2cccc(O)c12	-3.2	-0.8	-0.3	92.0	-3.9	x
Oc1ccccc1-c1nc(N2CCCC2)c2ccccc2n1	17.1	134.3*	-2.0	95.0	5.0	69.4*	RORg counter=6.92*
Cc1n[nH]c(=S)c2nn(-c3cccc(Cl)c3)c(C)c12	x	1.9	5.6	x	x	x
CCc1ccc(S(=O)(=O)N2CC(=O)Nc3ccccc32)cc1	-2.1	0.7	-0.2	94.0	-2.9	x
COc1cc(N=Nc2cccc(S(N)(=O)=O)c2)c2ccccc2c1N	45.0	34.8*	-6.4	220.0	-181.4	13.6
CCOc1ccc(N=Nc2c(=O)[nH]n3c(=O)cc(C)[nH]c23)cc1	0.1	24.6*	-14.7	107.0	13.5	41.0*	RORg counter=>40
Cc1nc2c(C)cccn2c(=O)c1NC(=O)c1cccc2ccccc12	-13.8	28.7*	-0.6	100.0	-5.2	4.7
COCCNC(=S)N(C)[C@H]1C[C@H]2c3[nH]c4ccccc4c3CCN2C(=O)[C@H]1[C@H](C)O	x	0.5	-0.7	x	x	x
COC(=O)c1ccccc1NC(=O)CSCC(=O)Nc1ccccc1	7.9	1.0	3.3	104.0	19.4	x
CCOC(=O)c1ccc2c(c1)sc(=NC(=O)c1ccco1)n2CCOC	0.5	34.7*	7.9	96.0	10.0	24.7*
C=CCn1c(Cc2cccs2)nnc1SCC(=O)Nc1ccc(OCc2ccccc2)cc1	x	-1.6	x	x	x	x
SMILES	Exocytosis inh	Rev-erbA mod	PG9 binder	ABCB6 inh MLPCN	VLA-4 inh	Rev-erbA confirm	others
CCCN(CC1CC1)c1c2c(nc3ncnn13)CCCC2	x	0.3	x	x	x	x
CCNc1ccc(Br)cc(C(=O)/C=C/c2ccc(Cl)cc2)c1=O	33.8	x	x	122.0	-64.2	x
C=C(C)[C@H]1CC=C(C(=O)O)CC1	x	-0.3	x	x	x	x
COc1cc2c(C)nc3c(c(C)nn3-c3ccccc3)c2cc1OC	0.0	20.8*	-1.0	96.0	2.9	-2.9
Cc1ccc2nc(SCC(=O)N3c4ccccc4CC3C)c(C)cc2c1 (configuration not stated)	1.8	27.5*	0.0	92.0	1.8	8.0
O=C(Nc1c(C(=O)Nc2cccc(F)c2)oc2ccccc12)c1ccc2c(c1)OCO2	-0.7	51.1*	0.2	100.0	2.7	16.6
CCOC(=O)c1c(NC(C)=O)sc2c(OCCN(CC)CC)c(Br)ccc12	8.8	0.3	-0.3	92.0	2.6	x
COc1ccc2nc(SCC(=O)Nc3ccccc3)[nH]c2c1	-3.3	-2.4	-0.2	101.0	5.2	x
COCCCn1cc(CN2CC=CS2(=O)=O)nn1	x	2.4	x	x	x	x
S=c1nc(C2CCCCC2)[nH]c2ccccc12	-2.1	16.4*	8.2	98.0	9.4	12.7
Cc1cc(NC(=O)Cc2cn(C)c3ccccc23)ccc1Nc1cccnc1	x	-5.3	-1.3	x	x	x
O=C(CSc1nnnn1-c1ccc2c(c1)OCCO2)c1cccc2c1OCCO2	5.7	107.3*	-1.9	93.0	4.4	81.0*	RORg counter=>40
CCCCN1C(=O)N2CCc3ccccc3C2CS1(=O)=O (configuration not stated)	x	4.9	x	x	x	x
COC(=O)c1ccc2nc(NC(=O)C(C)C)sc2c1	-1.1	-4.5	-0.9	88.0	7.4	x
COc1cccc(-c2ccc(CC[C@H]3O[C@H]4CC[C@@H](CO)O[C@H]4C[C@H]3NS(C)(=O)=O)cc2)c1	x	-0.7	x	x	x	x
Cc1nn(Cc2ccccc2)c(C)c1C(=O)N1CCN(CC(=O)Nc2ccc(F)cc2)CC1	18.8	-5.5	0.3	100.0	-16.3	x
Cc1cccc(C)c1OC(=O)CSc1nnc(-c2ccccc2O)o1	2.6	28.8*	5.5	90.0	-5.7	26.4*
O=C(COc1ccc([N+](=O)[O-])cc1)Nc1cccc2nsnc12	-4.5	24.1*	-3.1	100.0	3.4	21.7*
Cc1nc(NC(=O)c2ccccc2)sc1Cc1ccc2c(c1)OCO2	3.2	3.2	-1.6	107.0	5.5	x
CCC(C)(C)C1CCc2c(sc(NC(=O)c3cccs3)c2C(N)=O)C1 (configuration not stated)	0.0	29.1*	-1.3	90.0	8.1	15.8
COCC(=O)Nc1ccc2c(c1)[C@H]1C[C@@H](CC(=O)NCC3CC3)O[C@H](CO)[C@H]1O2	x	-3.2	0.1	x	x	x
C=CCNc1cccc2c1S(=O)(=O)N[C@@H](C)CO2	x	3.6	0.1	x	x	x
CC(C)CN(C(=O)CCC(=O)OCC(=O)c1ccc(F)c(F)c1)c1c(N)n(CC(C)C)c(=O)[nH]c1=O	0.6	-5.4	0.4	91.0	-8.1	x
COC(=O)c1ccc(C(=O)OC)c(NC2=NS(=O)(=O)c3ccccc32)c1	1.4	21.4*	2.3	94.0	-9.4	-4.7
COCCNC(=S)N(Cc1cc2cc(C)ccc2n2nnnc12)C1CCCC1	10.4	54.0*	-1.1	99.0	-4.6	22.5*
